# The supplement of paper PMC12067093, “Discovery and optimisation of a covalent ligand for TRIM25 and its application to targeted protein ubiquitination” (Chemical Science, 2025)
# The full data set covers some 21,000 targets. This sample favours those with the largest changes.
# Target: CLIC1_O00299_191_LHIVQVVCKK (UniProt O00299)
# Assay: probe-labelled cysteine peptide fold change vs DMSO (competition) (log2 fold change); higher = less target engagement (more negative = stronger competition)
# Conditions: THP-1, incubation time: 4 h
# 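Note: competitive chemoproteomic profiling in live THP-1 cells with an iodoacetamide desthiobiotin (IA-DTB) probe, comparing probe-labelled peptide intensities in compound-treated cells against DMSO-treated controls.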
compound,measurement,setting,value
CC1Cc2ccccc2N1C(=O)C1CCCN(C(=O)CCl)C1 (mixture of isomers) [TRIM25 ligand 11 (diastereomer mixture)],probe-labelled cysteine peptide fold change,10 µM,-0.428
same,probe-labelled cysteine peptide fold change,50 µM,-0.575
